# A number with no mark means an inactive call. Inconclusive results are not listed. A call without a number means that no potency is given here. Calls of active or inactive are those of the source. Calls follow the shape of the dose curve; as a rule, active = well fitted curve in the direction sought with a large enough effect; inconclusive = small, poorly fitted or top-dose-only effect, or another doubt; inactive = no such curve, though single readings can be large; an effect the other way counts as inactive or inconclusive.
# Tests used:
# [1] = qHTS for Inhibitors of Plasmodium falciparum (DD2) proliferation (AID 504314);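 also: parasite DNA measured by SYBR Green fluorescence after red cell lysis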
# How it was run: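 Erythrocytes infected with P. falciparum (0.3% parasitemia, 2.5% hematocrit final) were incubated with compounds for 72 h at 37C, 5% CO2. Parasite DNA was detected by SYBR Green I fluorescence after saponin/Triton lysis, normalized to artemisinin (0.29 uM) and DMSO controls.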
# [2] = qHTS for Inhibitors of Plasmodium falciparum (GB4) proliferation (AID 504315); also: nearly all actives have a fitted effect of over 50% in size; also: potency is read from the fitted curve at half-maximal effect
# How it was run: (§1)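 Erythrocytes infected with P. falciparum line (0.3% parasitemia, 2.5% hematocrit final) incubated with compounds 72 h at 37 °C, 5% CO2; SYBR Green lysis buffer added, fluorescence read next day. Normalized to 0.29 uM artemisinin and DMSO.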
# [3] = qHTS for Inhibitors of Plasmodium falciparum (CP250) proliferation (AID 504320)
# How it was run: as §1
# [4] = qHTS for Inhibitors of Plasmodium falciparum (HB3) proliferation (AID 504318); also: nearly all actives have a fitted effect of over 60% in size; also: potency is read from the fitted curve at half-maximal effect
# How it was run: as §1
# [5] = target: Cytochrome P450 2C9 (Homo sapiens) (UniProt P11712); experiment: qHTS Assay for Inhibitors and Substrates of Cytochrome P450 2C9 (AID 883); also: nearly all actives have a fitted effect of over 60% in size
# How it was run: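 Signal: luciferase luminescence reporting luciferin produced by CYP2C9. Conditions: 10nM enzyme, Luciferin-H 100uM at KM, 25mM KPO4, 37C, 60 min NADPH-driven reaction. Reference: 57uM sulphaphenazole as 100% inhibition.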
# [6] = target: Cytochrome P450 3A4 (Homo sapiens) (UniProt P08684); experiment: qHTS Assay for Inhibitors and Substrates of Cytochrome P450 3A4 (AID 884); also: potency is read from the fitted curve at half-maximal effect; nearly all actives have a fitted effect of over 50% in size
# How it was run: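 20 nM human CYP3A4 with 25 uM Luciferin-PPXE (at KM) in 200 mM KPO4, preincubated 10 min with compound; NADPH regeneration started a 60 min RT reaction. Luciferin detected by luminescence, normalized to 57 uM ketoconazole as full inhibition.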
# [7] = target: Cytochrome P450 3A4 (Homo sapiens) (UniProt P08684); experiment: qHTS Assay for Activators of Cytochrome P450 3A4 (AID 885); also: nearly all actives have a fitted effect of over 65% in size
# How it was run: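 20nM CYP3A4 + 25uM Luciferin-PPXE (=KM), 200mM KPO4; cpd 10 min RT; NADPH regen, 60 min RT; stop w/ detection buffer, 20 min; luminescence. Normalized to 57 uM ketoconazole.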
# [8] = target: Cytochrome P450 2D6 (Homo sapiens) (UniProt P10635); experiment: qHTS Assay for Inhibitors and Substrates of Cytochrome P450 2D6 (AID 891);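 also: luciferin methyl ether substrate demethylated by CYP2D6 with NADPH regeneration; nearly all actives have a fitted effect of over 60% in size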
# How it was run: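 Human CYP2D6 (5 nM) with 30 uM Luciferin-ME EGE (at Km) in 100 mM KPO4, compound preincubated 10 min, then NADPH regeneration system for 60 min at room temperature. Luciferin read by luminescence; normalized to 1.43 uM quinidine.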
# [9] = qHTS for Inhibitors of Plasmodium falciparum (7G8) proliferation (AID 504316); also: nearly all actives have a fitted effect of over 65% in size; also: potency is read from the fitted curve at half-maximal effect
# How it was run: as §1
# Chain of Cytochrome P450 3A4 (Homo sapiens) (P08684 whole entry, looked up): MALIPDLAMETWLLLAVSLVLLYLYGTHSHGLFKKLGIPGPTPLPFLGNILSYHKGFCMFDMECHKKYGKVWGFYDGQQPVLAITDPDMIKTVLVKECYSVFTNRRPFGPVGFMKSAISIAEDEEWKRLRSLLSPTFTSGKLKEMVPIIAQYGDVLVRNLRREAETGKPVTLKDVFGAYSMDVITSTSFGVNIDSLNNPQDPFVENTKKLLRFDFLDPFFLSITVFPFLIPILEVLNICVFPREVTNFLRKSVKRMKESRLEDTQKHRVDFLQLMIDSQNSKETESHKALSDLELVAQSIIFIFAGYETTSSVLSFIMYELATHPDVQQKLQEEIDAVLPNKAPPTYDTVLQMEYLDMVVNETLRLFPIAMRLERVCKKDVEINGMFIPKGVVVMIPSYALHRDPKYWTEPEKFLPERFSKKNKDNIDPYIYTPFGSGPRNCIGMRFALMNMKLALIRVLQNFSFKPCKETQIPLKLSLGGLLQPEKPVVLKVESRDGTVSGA
# Chain of Cytochrome P450 2C9 (Homo sapiens) (P11712 whole entry, looked up): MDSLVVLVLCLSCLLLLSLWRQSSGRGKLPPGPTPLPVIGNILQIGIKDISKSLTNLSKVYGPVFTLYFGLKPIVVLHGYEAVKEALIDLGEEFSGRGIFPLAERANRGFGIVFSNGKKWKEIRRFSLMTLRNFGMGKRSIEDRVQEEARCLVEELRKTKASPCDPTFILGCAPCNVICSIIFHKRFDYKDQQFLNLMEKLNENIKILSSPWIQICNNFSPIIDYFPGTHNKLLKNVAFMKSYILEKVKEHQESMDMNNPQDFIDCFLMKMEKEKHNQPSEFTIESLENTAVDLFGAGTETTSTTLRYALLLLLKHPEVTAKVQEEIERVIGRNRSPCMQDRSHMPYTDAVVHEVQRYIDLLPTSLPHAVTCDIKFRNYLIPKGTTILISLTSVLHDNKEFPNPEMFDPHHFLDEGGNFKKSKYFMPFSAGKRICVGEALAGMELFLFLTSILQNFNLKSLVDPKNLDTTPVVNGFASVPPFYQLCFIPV
# Chain of Cytochrome P450 2D6 (Homo sapiens) (P10635 whole entry, looked up): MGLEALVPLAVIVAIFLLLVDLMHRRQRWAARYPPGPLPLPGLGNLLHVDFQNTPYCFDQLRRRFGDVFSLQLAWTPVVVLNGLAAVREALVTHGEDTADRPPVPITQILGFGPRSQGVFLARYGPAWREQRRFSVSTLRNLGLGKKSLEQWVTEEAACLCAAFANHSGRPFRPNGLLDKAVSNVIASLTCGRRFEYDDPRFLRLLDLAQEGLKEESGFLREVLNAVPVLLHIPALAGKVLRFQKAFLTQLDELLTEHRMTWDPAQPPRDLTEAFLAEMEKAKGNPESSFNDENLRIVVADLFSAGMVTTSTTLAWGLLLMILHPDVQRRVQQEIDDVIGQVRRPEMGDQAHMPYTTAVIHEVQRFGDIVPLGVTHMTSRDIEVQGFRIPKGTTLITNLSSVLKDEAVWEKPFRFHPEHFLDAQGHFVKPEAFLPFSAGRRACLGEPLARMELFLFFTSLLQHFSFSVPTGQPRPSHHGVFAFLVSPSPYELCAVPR
smiles,measurement,setting,value
CCCCS(=O)(=O)N1C2=NC(C(=O)OC)=C(C(=O)OC)[C@@H]3N(C)c4ccccc4[C@]23C[C@H]1C(=O)OC,Potency,[1],inactive
same,Potency,[2],inactive
same,Potency,[3],inactive
C=CCN1c2ccccc2[C@]23C[C@@H](C(=O)OC)N(C(=O)c4cc(C)oc4C)C2=NC(C(=O)OC)=C(C(=O)OC)[C@H]13,Potency,[1],inactive
same,Potency,[2],inactive
same,Potency,[3],inactive
CC(C)(C)OC(=O)NCCCC1=CC2=CC(=O)C(C)(OC(=O)c3cccs3)C(=O)C2=CO1 (stereo not drawn),Potency,[1],inactive
same,Potency,[2],inactive
same,Potency,[3],inactive
C=CCN1c2ccccc2[C@]23C[C@@H](C(=O)OC)N(S(=O)(=O)c4ccc(C#N)cc4)C2=NC(C(=O)OC)=C(C(=O)OC)[C@H]13,Potency,[1],inactive
same,Potency,[2],inactive
same,Potency,[3],inactive
COC(=O)[C@@H](NC(=O)N1CCc2nc(-c3ccc(OC)cc3C)c3c(c2C1)CO[C@@H](c1ccccc1)C3)C(C)C,Potency,[1],inactive
same,Potency,[2],1.9 µM (active)
same,Potency,[3],inactive
CCCCc1nc2c(c3c1C[C@H](C)OC3)CN(C(=O)c1cc(I)ccc1F)CC2,Potency,[1],inactive
same,Potency,[2],inactive
same,Potency,[3],inactive
CC#CCN1c2ccccc2[C@]23C[C@@H](C(=O)OC)N(C(=O)OCC)C2=NC(C(=O)OC)=C(C(=O)OC)[C@H]13,Potency,[1],inactive
same,Potency,[2],inactive
same,Potency,[4],inactive
same,Potency,[3],inactive
COc1ccc2c(c1)O[C@@H](c1cccc(C(F)(F)F)c1)[C@H](OC(=O)N[C@H]1CCCc3ccccc31)C2=O,Potency,[1],inactive
same,Potency,[2],inactive
same,Potency,[3],inactive
C[C@H]1Cc2c(COc3ccccc3)nc3c(c2CO1)CN(C(=O)Cc1cccs1)CC3,Potency,[1],inactive
same,Potency,[2],inactive
same,Potency,[3],inactive
C=C(C(C)=O)C(O)c1ccc2ccccc2c1 (stereo not drawn),Potency,[1],inactive
same,Potency,[2],inactive
same,Potency,[4],inactive
same,Potency,[3],inactive
COC(=O)CCC(=O)OC1(C)C(=O)C2=CN(c3ccccc3)C(c3ccc(OC)cc3)=CC2=C(Br)C1=O (stereo not drawn),Potency,[1],inactive
same,Potency,[2],inactive
same,Potency,[3],inactive
C/C=C/C1=Cc2ccccc2C(CC(=O)OC)N1C(=O)OC (stereo not drawn),Potency,[1],inactive
same,Potency,[2],inactive
same,Potency,[3],inactive
CC#CCN1c2ccccc2[C@]23C[C@@H](C(=O)OC)N(C(=O)c4ccc(Br)cc4)C2=NC(C(=O)OC)=C(C(=O)OC)[C@H]13,Potency,[1],inactive
same,Potency,[2],inactive
same,Potency,[4],inactive
same,Potency,[3],inactive
COC(=O)C1=C(C(=O)OC)[C@@H]2N(C)c3ccccc3[C@@]23C[C@@H](C(=O)OC)N(S(=O)(=O)c2c(C)noc2C)C3=N1,Potency,[1],inactive
same,Potency,[2],inactive
same,Potency,[3],inactive
COC(=O)C1=C(C(=O)OC)[C@@H]2N(Cc3ccccc3)c3ccccc3[C@@]23C[C@@H](C(=O)OC)N(C(=O)COCc2ccccc2)C3=N1,Potency,[1],inactive
same,Potency,[2],inactive
same,Potency,[3],inactive
CCCNC(=O)N1C2=NC(C(=O)OC)=C(C(=O)OC)[C@@H]3Nc4ccccc4[C@]23C[C@H]1C(=O)OC,Potency,[1],inactive
same,Potency,[2],inactive
same,Potency,[3],inactive
CCCCCCC(=O)Cc1cc(OC)c(OC)cc1C=C(C(=O)OCC)C(=O)OCC,Potency,[5],inactive
same,Potency,[6],3.16 µM (active)
same,"activity change, positive = activation",[7],-90.7% [at 11.4 µM]
same,Potency,[8],inactive
CCOC(=O)OC[C@H]1O[C@H](c2ccccc2)C=C[C@H]1OC(=O)OCC,Potency,[1],inactive
same,Potency,[9],inactive
same,Potency,[3],inactive
COC(=O)CCC(=O)OC1(C)C(=O)C=C2C=C(C3CC3)N(CC3CC3)C=C2C1=O (stereo not drawn),Potency,[1],inactive
same,Potency,[4],inactive
COC(=O)C1=C(C(=O)OC)[C@@H]2Nc3ccccc3[C@@]23C[C@@H](C(=O)OC)N(S(=O)(=O)c2ccc(C(F)(F)F)cc2)C3=N1,Potency,[1],inactive
same,Potency,[3],inactive
COC(=O)C(C(=O)OC)C1c2ccccc2C=C(C)N1C(=O)OC (stereo not drawn),Potency,[1],inactive
same,Potency,[3],inactive
CCN1C(=O)N(S(=O)(=O)c2ccc(C)cc2)[C@@H](c2ccccc2)C(C(=O)OC)=C1C,Potency,[1],inactive
same,Potency,[9],inactive
same,Potency,[3],inactive
COC(=O)N1C(/C=C/c2ccc3c(c2)OCO3)=Cc2ccccc2C1CC(C)=O (stereo not drawn),Potency,[1],inactive
same,Potency,[9],2.69 µM (active)
same,Potency,[3],inactive
COC(=O)C1=C(C(=O)OC)[C@@H]2N(Cc3ccccc3)c3ccccc3[C@@]23C[C@@H](C(=O)OC)N(S(=O)(=O)c2ccc([N+](=O)[O-])cc2)C3=N1,Potency,[1],inactive
same,Potency,[4],1.9 µM (active)
CCOC(=O)NN=C1C[C@@H](O)[C@@H](O)[C@@H]2[C@H]3C(=O)N(CC)C(=O)[C@@H]3CC[C@@H]12,Potency,[1],inactive
same,Potency,[9],inactive
same,Potency,[3],inactive
Cc1cc2c(c(=O)n1-c1ccccc1)[C@H]1O[C@](c3ccsc3)(Cc3cc(C#N)ccc31)O2,Potency,[1],inactive
same,Potency,[3],inactive
COc1ccc(-c2nc3c(c4c2C[C@H](c2ccccc2)OC4)CN(C(=O)Cc2cccs2)CC3)c(C)c1,Potency,[1],inactive
same,Potency,[3],inactive
COC(=O)C1=C(C(=O)OC)[C@@H]2N(Cc3ccccc3)c3ccccc3[C@@]23C[C@@H](C(=O)OC)N(C(=O)CC(C)C)C3=N1,Potency,[1],inactive
same,Potency,[3],inactive
COC(=O)CC1c2ccccc2C=C(/C=C/c2ccc3c(c2)OCO3)N1C(=O)OC (stereo not drawn),Potency,[1],inactive
same,Potency,[4],inactive
same,Potency,[3],inactive
COC(=O)C1=C(C(=O)OC)[C@@H]2N(C)c3ccccc3[C@@]23C[C@@H](C(=O)OC)N(S(=O)(=O)c2cccs2)C3=N1,Potency,[1],inactive
same,Potency,[3],inactive
COC/C=C/C1=CC2=CC(=O)C(C)(OC(=O)c3cnc4ccccc4n3)C(=O)C2=CN1CCCCO (stereo not drawn),Potency,[1],inactive
same,Potency,[3],inactive

# Source: PubChem BioAssay (NCATS)
